Several values for one entry are separate records, joined by “and”; a condition that tells them apart may be missing. Equal values may be shown once. Activity calls are given as the source filed them. Rule for the calls: active = hit-call score of the fitted dose curve at least 0.9, where 1 is the maximum; inactive = score below 0.9.

Read-out in the assay: TIMP metallopeptidase inhibitor 1 (TIMP1), TIMP1 (gene 7076)
In words: BSK_MyoF_TIMP1: BioMAP Diversity Plus: MyoF Assay for TIMP metallopeptidase inhibitor 1 (TIMP1) Biomarker Activity (AID 2284269). As to conditions: primary human lung fibroblasts. The procedure: BSK_MyoF is a cell-based, multiplexed-readout assay that uses lung fibroblasts, […], with measurements taken at 24 hours after chemical dosing in a microplate: 96-well plate.BSK_MyoF_TIMP1 is an assay component measured in the BSK_MyoF assay. It measures TIMP-1 antibody related to regulation of gene expression using ELISA technology.Data from the assay component BSK_MyoF_TIMP1 was analyzed at the endpoint, BSK_MyoF_TIMP1, in the positive analysis fitting direction relative to DMSO as the negative control and baseline of activity. Using a type of binding reporter, gain or loss-of-signal activity can be used to understand protein changes. To generalize the intended target to other relatable targets, this assay endpoint is annotated to the 'protease' intended target family, where the subfamily is 'matrix metalloproteinase'.
The levels of cell surface (or secreted, indicated by the prefix "s") biomarker endpoints were measured by ELISA. Overt cytotoxicity to cells in confluent adherent cultures (all systems other than the BT system) was assessed by measuring total protein levels using sulforhodamine B (SRB) staining in parallel cultures at the time of biomarker measurements, indicated as SRB endpoints. For proliferation assays for adherent cell types, individual cell types are cultured at sub-confluence and relative cell numbers quantified by SRB staining at time points optimized for each system (48 h: 3C and CASM3C systems; 72 h: BT and HDF3CGF systems; 96 h: SAg system). SRB was performed by staining cells with 0.1% SRB after fixation with 10% TCA and reading wells at 560 nm.Viability and proliferation of PBMC (T cells) was quantified by Alamar Blue reduction for the SAg and BT systems. For PBMC viability (referred to as PBMC Cytotoxicity within the assay endpoint names), cells were plated (75,000/well in a 96-well plate) and then chemical samples added for 1 h before addition of activators, SEB and TSST-1 (20 ng/mL final concentration each). Cells were incubated for 90 h. Then, Alamar Blue (20 uL/well) (Invitrogen, Cat DAL1100) was added for 6 h, and the plates were read with a fluorescence microplate reader at 546/580 nm (excitation/emission). For PBMC proliferation, cells were plated and activated as above but incubated for only 16 h prior to addition of Alamar Blue. Plates were read after 6 h.
As to `NC(=NCCCCCCN=C(N)/N=C(\N)Nc1ccc(Cl)cc1)/N=C(\N)Nc1ccc(Cl)cc1`, the AC50 is 4.84 µM (active). In the case of `C=CC(=C)CC/C=C(\C)CCC=C(C)C`, the result was inactive. Take `CCOC(=O)CN[C@@H](C(=O)N1CC[C@H]1C(=O)NCc1ccc(/C(N)=N/O)cc1)C1CCCCC1`: the result was inactive.

For the compound `O=P(O)(O)CCC(F)(F)C(F)(F)C(F)(F)C(F)(F)C(F)(F)C(F)(F)C(F)(F)C(F)(F)F`, the outcome was inactive. On the same count and under the same terms, the value for `C[C@]12CC[C@@H]3c4ccc(O)cc4CC[C@H]3[C@@H]1C[C@@H](O)[C@@H]2O` was “inactive”; that for `O=C1c2ccc(O)c(O)c2C(=O)c2c(O)ccc(O)c21` was “inactive”. In the case of `CC(C)(C)c1ccc(O)c(O)c1`, the AC50 was 31.2 µM (active). Regarding `O=C(CC(=O)C(F)(F)C(F)(F)C(F)(F)F)c1cccs1`, the outcome was inactive. The same measure, in the same setting: next, `Cc1cccc2c1ccc1ccccc12`: “inactive”; `O=C(NO)c1ccccc1`: “inactive”; `O=C(O)CCC(F)(F)C(F)(F)C(F)(F)C(F)(F)C(F)(F)C(F)(F)F`: “inactive”.

With `CCCCCCCCCCCCCCCCCC[N+](C)(C)Cc1ccccc1`, the half-maximal activity concentration (AC50) was 4.88 µM (active). Regarding `Clc1ccc(Nc2nnc(Cc3ccncc3)c3ccccc23)cc1`, the result was inactive. On the same count and under the same terms, the value for `COc1cccc(O)c1` was “inactive”; that for `CN(CCO)S(=O)(=O)C(F)(F)C(F)(F)C(F)(F)C(F)(F)C(F)(F)C(F)(F)C(F)(F)C(F)(F)F` was “inactive”. As to `C=CC(C)(CCC=C(C)C)OC(C)=O` (stereo not drawn), the result was inactive.

As for `CN(Cc1cnc2nc(N)nc(N)c2n1)c1ccc(C(=O)N[C@@H](CCC(=O)O)C(=O)O)cc1`, the result was inactive. `OCC(F)(F)C(F)(F)C(F)(F)C(F)(F)C(F)(F)C(F)(F)C(F)(F)C(F)(F)C(F)(F)C(F)(F)C(F)(F)F`: the outcome was inactive. The same measure, in the same setting: the value for `O=C(NCc1ncc(C(F)(F)F)cc1Cl)c1c(Cl)cccc1Cl` was “inactive”; that for `Oc1cc2ccccc2cc1O` was “inactive”.

For `O=C1OC2(c3ccccc31)c1cc(I)c(O)c(I)c1Oc1c2cc(I)c(O)c1I`, the AC50 was 7.73 µM (active).

With `O=C(O)C(F)(F)OC(F)(F)C(F)(F)OC(F)(F)C(F)(F)OC(F)(F)C(F)(F)C(F)(F)C(F)(F)F`, the AC50 is 8.18 µM (active) and 8.09 µM (active). In the case of `CC1=NN(c2ccccc2)C(=O)C1`, the result was inactive. Still for that read-out and setting: next, `C=CC(=O)OCCC(F)(F)C(F)(F)C(F)(F)C(F)(F)C(F)(F)C(F)(F)C(F)(F)C(F)(F)F`: “inactive”; `Cc1ccc(C(=O)c2ccccc2)cc1`: “inactive”. The same measure, in the same setting: the value for `COCN(COC)c1nc(N(COC)COC)nc(N(COC)COC)n1` was “inactive”; that for `COC1=CC(=O)C[C@@H](C)[C@]12Oc1c(Cl)c(OC)cc(OC)c1C2=O` was “inactive”. On the same count and under the same terms, next, `Cc1ccc(N=Nc2c(O)ccc3ccccc23)c(C)c1`: “inactive”; `COc1cc(OC)nc(NC(=O)NS(=O)(=O)Nc2ccccc2C(=O)N(C)C)n1`: “inactive”; `O=P(O)(O)CCC(F)(F)C(F)(F)C(F)(F)C(F)(F)C(F)(F)C(F)(F)F`: “inactive”. On to `CCCCCc1ccc(O)cc1`, for which the AC50 is 20 µM (active). Take `C=COC(=O)C(C)(C)CCCCCC`: the outcome was inactive. For the compound `OCCN1CN(CCO)CN(CCO)C1`, the result was inactive. On the same count and under the same terms, next, `CCCCC(CC)C(=O)OCCOCCOCCOCCOC(=O)C(CC)CCCC` (stereo not drawn): “inactive”.

On to `CN(C)c1ccc(C(=C2C=CC(=[N+](C)C)C=C2)c2ccccc2)cc1`, for which the AC50 is 0.697 µM (active).

For `O=C(O)CCC(F)(F)C(F)(F)C(F)(F)C(F)(F)C(F)(F)F`, the result was inactive. Regarding `CC[N+](CC)(CC)Cc1ccccc1`, the outcome was inactive.

As for `O=S(=O)(O)C(F)(F)C(F)(F)C(F)(F)C(F)(F)C(F)(F)C(F)(F)C(F)(F)C(F)(F)C(F)(F)C(F)(F)F`, the result was inactive.

What is called AC50 is the concentration giving half of the maximal activity seen.
